Screening results from PubChem BioAssay.
In the library only some 12% were active in any assay of this set; here they are far more common.
UCHL1 inh = inhibitors of human UCHL1 deubiquitinase; P09936; purified UCHL1, Ub-rhodamine cleavage fluorescence; 47,000 compounds, 0.2% hits; AID 1645859; inhibition, % at 20 µM
USP30 inh = human USP30 deubiquitinase inhibition | Q70CQ3 | purified USP30, Ub-rhodamine cleavage fluorescence | inhibition, % at 25 µM | 47,000 compounds, 5.3% hits | AID 1645860
USP7 block = blocks human USP7 ubiquitin-rhodamine cleavage. purified USP7, Ub-rhodamine cleavage fluorescence. Q93009. AID 1645854. inhibition, % at 20 µM. 47,000 compounds, 0.3% hits
USP8 block = blocks human USP8 ubiquitin-rhodamine cleavage; P40818; purified USP8, Ub-rhodamine cleavage fluorescence, 30 min; inhibition, % at 20 µM; 47,000 compounds, 4.2% hits; AID 1645853
USP17 block = human USP17-like deubiquitinase inhibition; 47,000 compounds, 6.5% hits; purified USP17, Ub-rhodamine cleavage fluorescence, 3 h; inhibition, % at 50 µM; A8MUK1
USP10 inh = human USP10 deubiquitinase inhibition; Q14694; purified USP10, Ub-rhodamine fluorescence, 60 min; inhibition, % at 20 µM; 47,000 compounds, 1.1% hits
Starred values were filed as active, the others as inactive; i = inactive; x = no result shown. No stated cut-off is given here; in the data, active means inhibition above about 30%; inactive means the rest.

SMILES	UCHL1 inh	USP30 inh	USP7 block	USP8 block	USP17 block	USP10 inh
COc1cccc2cc(C(=O)NCc3cnn4ccccc34)oc12	-1	-32	1	-18	-3	-1
O=C(NCC1CCCO1)c1cc(-c2ccccc2)nc2c1cnn2Cc1ccncc1 (centres undefined)	-2	-21	-4	-14	-11	-5
CCC1(c2ccccc2)NC(=O)N(CC(=O)N(c2ccccc2)C(C)C)C1=O (centres undefined)	2	37*	0	13	13	3
Cc1[nH]c(C)c(S(=O)(=O)Nc2ccc(F)cc2)c1-c1nc(C2CC2)no1	1	-16	-73	0	-7	4
Cc1ccc(S(=O)(=O)N(CC(C)C)C2CCS(=O)(=O)C2)cc1 (centres undefined)	-4	7	-13	-1	x	1
CCC1(c2ccccc2)NC(=O)N(CC(=O)N(C)Cc2ccccc2)C1=O (centres undefined)	-2	-5	-3	-5	-1	-1
Cc1cccc(C(=O)OCC(=O)Nc2ccc3[nH]c(=O)[nH]c3c2)c1	3	77*	15	52*	57*	18
COc1ccc(/C=C/c2ccc(=O)n(Cc3ccccc3)n2)cc1	3	16	-2	9	20	-1
COCCN1C[C@H]2CN(C)c3ccccc3[C@@H]2N(C(=O)C2CCCC2)CCC1=O	-3	-32	0	-42	-10	-7
COc1cccc(NC(=O)CSc2cc(C)c3cc(S(=O)(=O)N(C)C)ccc3n2)c1	-4	-61	-1	-3	-19	-9
O=C(Nc1cccc(F)c1)C1CCCN(S(=O)(=O)N2CCCCCC2)C1 (centres undefined)	2	26	3	21	53*	7
Cc1nc2ccccc2c(-c2ccccc2)c1C(=O)Nc1ccccc1	2	38*	12	26	8	7
O=C(Nc1cc(=O)[nH]c2nc(COc3ccccc3)nn12)c1ccccc1	-2	i	6	-11	-104	0
O=C(c1nc(-c2cccc3[nH]ccc23)no1)N1CCCC1	0	48*	4	1	41*	-1
COc1ccccc1-c1noc(C2CCCN2C(=O)Nc2cccc(C)c2C)n1 (centres undefined)	1	49*	-1	18	23	-1
CCCCSc1nc(N)c2c3c(sc2n1)COC(CCC)C3 (centres undefined)	-2	-1	2	1	-3	6
Cc1nc(-c2ncc[nH]2)cc(C2CCN(C(=O)C(C)C)CC2)n1	-3	1	-3	9	1	0
COC(=O)c1ccc(CNC(=O)c2cc3ccccc3oc2=O)cc1	2	x	7	0	62*	6
Cc1nc(-c2ccc(-c3noc(-c4ccnn4C)n3)cc2)cs1	1	40*	2	10	33*	1
COc1ccccc1CNC(=O)c1cnc2ccccc2n1	0	-9	1	-20	-9	-4
Cc1nc2c(-c3ccc(Cl)cc3)c[nH]n2c(=O)c1Cc1ccccc1	12	-22	-21	-126	-12	65*
c1ccc(CCNc2nn3c(-c4ccc5ccccc5c4)cnc3s2)nc1	7	0	8	-11	-4	10
Cc1cccc(NC(=O)COc2cc(C)nc(N3CCCCC3)n2)c1	7	30*	-8	21	x	6
CC1CCN(c2ccc(C(=O)Nc3cccc(F)c3)cc2[N+](=O)[O-])CC1	2	23	6	14	25	5
Cn1c(=O)[nH]c2cc(-c3noc(C4CC(=O)N(c5ccccc5)C4)n3)ccc21 (centres undefined)	-3	-11	0	-14	32*	9
SMILES	UCHL1 inh	USP30 inh	USP7 block	USP8 block	USP17 block	USP10 inh
Clc1ccccc1CSc1nnc(C2CCCCC2)n1Cc1ccccc1	6	57*	-55	11	37*	17
Cc1ccc(C)c(NC(=O)CCc2c(C)nn(-c3cc(N4CCOCC4)ncn3)c2C)c1	1	34*	3	1	20	-1
COC(=O)c1ccc(NC(=O)/C=C/c2ccc(F)cc2)cc1	8	90*	x	96*	86*	44*
COC1=C(N)C(=O)c2nc(-c3nc(C(=O)O)c(C)c(-c4ccc(O)c(OC)c4O)c3N)ccc2C1=O	-34	-172	-144	-326	46*	-16
Nc1c(-c2ccc(Cl)cc2)cnc2cc(-c3ccc(Cl)c(Cl)c3)nn12	-3	60*	7	4	41*	7
COc1ccc(CC(=O)Nc2c(NCc3ccccc3)c3ccccc3oc2=O)cc1	4	75*	21	91*	85*	21
CC(=O)Nc1cc(C(=O)NC2CCCC2)c2ccc(C)nc2c1	4	-57	-9	34*	7	-7
O=C(Cn1cnc2sc(-c3ccccc3)cc2c1=O)N(Cc1ccccc1F)C1CC1	0	35*	4	16	34*	5
O=C(CN1C(=O)[C@H]2CCCN2c2ncccc21)NCc1ccc(F)cc1	-3	-45	-3	-1	-9	-4
COc1ccc(OCCCC(=O)Nc2ccccc2-c2nc3ccccc3[nH]2)cc1	2	-123	3	35*	-20	-8
CC1=C(c2ccccc2)S(=O)(=O)N=C1N1CCCN(C(=O)c2cccc(C#N)c2)CC1	-1	0	-1	1	-2	1
COc1ccc(S(=O)(=O)N2CCC(c3ncncc3-c3ccnc(N)c3)C2)cc1 (centres undefined)	-3	-41	-1	-12	-4	-6
O=C(c1ccccc1)N1CCCC(c2nnc3ccccn23)C1 (centres undefined)	-2	-46	0	-4	-15	-2
Cc1nc(C)n(CC2CN(Cc3csc(C(C)C)n3)CCO2)n1 (centres undefined)	3	0	2	15	4	0
Cc1cc(-c2cnc(NCc3ccc(F)cc3)nc2-c2ccco2)on1	0	-11	1	35*	33*	12
C[C@@]12CCc3occc3C1CCC13CC(CCC12)[C@@](O)(CO)C3 (some centres undefined)	13	32*	-9	10	47*	25
O=C1CC(C(=O)NCCc2ccccc2)n2c(nc3ccccc32)N1 (centres undefined)	-1	-3	5	43*	1	17
Cc1scc2nc(C(=O)Nc3ccc4c(c3)OCO4)nc(N3CCOCC3)c12	11	19	16	20	23	8
COc1cccc(NC(=O)Cn2cnc3c(c(C)c(C)n3-c3ccccc3)c2=O)c1	6	9	3	20	1	13
Cc1noc(C)c1COc1cccc(C(=O)Nc2cccc(Cl)c2)c1	6	15	2	3	1	4
CCn1c(=O)n(CC(=O)c2ccc(F)cc2F)c2c(C(N)=O)nc(-c3ccco3)nc21	13	-84	25	48*	26	7
CC(OC(=O)c1ccccc1Sc1ccccc1C#N)C(=O)Nc1cccc([N+](=O)[O-])c1 (centres undefined)	8	36*	4	4	26	3
CC(C)N(C(=O)Cn1c(=O)[nH]c2ccccc21)c1ccccc1	1	15	5	19	58*	6
